About 2,200 (0.71%) of roughly 310,000 compounds showed an effect of 50% or more. The effect is printed as a negative number. The sample holds strong results, similar compounds and a random draw of the others, so the mix is not that of the screen.
These molecules were tested against human ether-à-go-go-related gene (hERG) potassium channel (human, UniProt Q12809) (assay: primary screen, population patch clamp on CHO cells stably expressing hERG; higher = less effect of the substance).
Sequence of human ether-à-go-go-related gene (hERG) potassium channel (Q12809 whole entry, looked up): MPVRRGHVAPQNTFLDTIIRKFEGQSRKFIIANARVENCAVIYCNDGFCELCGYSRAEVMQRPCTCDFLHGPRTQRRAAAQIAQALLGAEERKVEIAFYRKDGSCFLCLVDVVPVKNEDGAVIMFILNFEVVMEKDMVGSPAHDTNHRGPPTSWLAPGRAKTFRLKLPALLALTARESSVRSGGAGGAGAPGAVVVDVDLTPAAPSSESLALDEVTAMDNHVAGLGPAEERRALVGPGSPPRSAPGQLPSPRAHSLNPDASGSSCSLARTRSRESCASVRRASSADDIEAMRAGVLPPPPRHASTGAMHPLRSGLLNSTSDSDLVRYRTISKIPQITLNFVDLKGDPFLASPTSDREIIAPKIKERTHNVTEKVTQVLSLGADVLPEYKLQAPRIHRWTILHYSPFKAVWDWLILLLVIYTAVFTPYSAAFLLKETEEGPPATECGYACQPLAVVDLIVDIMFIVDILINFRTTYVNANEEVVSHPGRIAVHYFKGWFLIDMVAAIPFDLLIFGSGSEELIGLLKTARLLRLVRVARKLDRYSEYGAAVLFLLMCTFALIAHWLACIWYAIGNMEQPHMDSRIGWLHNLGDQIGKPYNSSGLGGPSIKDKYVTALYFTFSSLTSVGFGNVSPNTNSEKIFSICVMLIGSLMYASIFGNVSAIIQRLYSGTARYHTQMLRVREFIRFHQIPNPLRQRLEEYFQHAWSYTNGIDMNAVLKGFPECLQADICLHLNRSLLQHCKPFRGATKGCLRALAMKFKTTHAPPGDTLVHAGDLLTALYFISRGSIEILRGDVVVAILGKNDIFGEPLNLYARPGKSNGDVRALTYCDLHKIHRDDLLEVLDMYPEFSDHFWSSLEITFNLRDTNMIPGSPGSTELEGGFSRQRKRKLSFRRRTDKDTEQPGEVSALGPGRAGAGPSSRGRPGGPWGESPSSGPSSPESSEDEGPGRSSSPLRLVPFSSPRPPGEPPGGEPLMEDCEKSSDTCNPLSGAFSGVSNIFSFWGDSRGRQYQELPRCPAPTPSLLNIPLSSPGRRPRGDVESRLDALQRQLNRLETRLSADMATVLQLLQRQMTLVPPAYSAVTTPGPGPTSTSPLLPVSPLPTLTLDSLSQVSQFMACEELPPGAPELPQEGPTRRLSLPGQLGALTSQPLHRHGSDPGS

Row | Structure (SMILES) | hERG current change (%, negative = inhibition) at 1uM [%]
1 | Cc1cc(C)cc(-n2ncc3c2CCCC3NC(=O)c2csnn2)c1 (stereo not drawn) | -84
2 | O=C1c2[nH]nc(-c3ccccc3O)c2C(c2ccc(F)cc2)N1Cc1ccco1 (stereo not drawn) | 13.1
3 | CN1/C(=C\C(=O)c2ccco2)C(C)(C)c2ccccc21 | 4.59
4 | Cl.N=c1n(CCN2CCCC2)c2ccccc2n1CC(O)c1ccco1 (stereo not drawn) | -3.97
5 | COCCN1CC(=O)N2C(c3cccc(C)c3)c3[nH]c4ccccc4c3C[C@H]2C1=O (stereo partly drawn) | 1.07
6 | COc1ccc(N2CCN(CC(O)COc3ccc([N+](=O)[O-])cc3)CC2)cc1.Cl (stereo not drawn) | -45.5
7 | CC1CN(c2ccc([N+](=O)[O-])c(N3CCCCC3)c2)CCN1 (stereo not drawn) | 8.07
8 | CN1CCN(c2ccccc2NC(=O)c2ccc([N+](=O)[O-])o2)CC1 | -62.4
9 | COCCCn1c(C(=O)Nc2ccc3c(c2)OCO3)cc2c(=O)n3ccccc3nc21 | 13.5
10 | COc1ccc(OCCN2CCN(C(=O)c3ccc(OC)c(OC)c3)CC2)cc1 | -35.6
11 | COc1ccc(CCNC(=O)COC(=O)/C=C/c2cccs2)cc1OC | 11.7
12 | COc1c2c(cc3oc(=O)c4c5ccc(O)cc5oc4c13)OC(C)(C)CC2 | 17.1
13 | Br.CCn1c2c(c(=N)c3ccccc31)CCC2 | 12
14 | Cc1ccc(C(=O)N/C(=C\c2ccc(-c3ccc(Cl)cc3)o2)C(=O)NCCCN(C)C)cc1 | -93.5
15 | OCCC1CN(Cc2cccn2-c2nccs2)CCN1Cc1ccccc1 (stereo not drawn) | -21.7
16 | CCN1CCN(c2c(Cl)cccc2NC(=O)c2ccco2)CC1 | -70.7
17 | O=C(C1CCN(CC2CC=CCC2)CC1)N(CCc1ccccc1)Cc1ccccc1 (stereo not drawn) | -47
18 | CC(=O)OC1C(N2CCCCC2)c2c(ccc(/C=C/C(=O)N3CCCCC3)c2O)OC1(C)C (stereo not drawn) | 8.42
19 | COc1ccc(S(=O)(=O)N2CCOCC2)cc1NC(=O)c1cccc(Cl)c1 | 6.86
20 | CCOC(=O)C1CCCN(c2nc(C)nc3c2oc2ccccc23)C1.Cl (stereo not drawn) | 8.69
21 | O=c1c2ccccc2[nH]c(=S)n1CCCN1CCC(Cc2ccccc2)CC1 | -52
22 | CCOC(=O)C1CCN(c2c(N3CCN(Cc4ccccc4)CC3)c(=O)c2=O)CC1 | -66.6
23 | C/C(N)=C(\C#N)C(=O)NCc1ccccn1 | 10.9
24 | CCCN1CCC(=O)N([C@H](CSc2ccc(OC)cc2)Cc2ccccc2)CC1 | -36.3
25 | Cc1cccc(CN2CCCC(C(=O)c3ccc(C(F)(F)F)cc3)C2)n1 (stereo not drawn) | -40
26 | Cc1cccc2[nH]c3c(N4CCN(C(=O)c5ccco5)CC4)ncnc3c12 | -5.77
27 | OC(CN1CCN(c2ncc(C(F)(F)F)cc2Cl)CC1)c1ccccc1 (stereo not drawn) | 1.4

Row | Structure (SMILES) | hERG current change (%, negative = inhibition) at 1uM [%]
28 | OCC1(CCOc2ccccc2)CCN(Cc2ccc3c(c2)OCCO3)CC1 | -31.2
29 | O=C(Cc1csc(NC(=O)Nc2cccc(Cl)c2)n1)NCc1cccnc1 | -44.2
30 | COc1cc(CN2CCC(n3nccc3NC(=O)C3CC3)CC2)cc(OC)c1 | -29.5
31 | CO/N=C/c1ccc(N2CCN(C(=O)c3ccc(C)cc3)CC2)c([N+](=O)[O-])c1 | -67.2
32 | O=c1[nH]c2ccccc2cc1CN(Cc1cccnc1)S(=O)(=O)c1ccc([N+](=O)[O-])cc1 | -5.07
33 | CC(=O)Nc1ccc(S(=O)(=O)Nc2ccc(-c3ccc4nnc(C)n4n3)cc2)cc1 | -3.52
34 | CCCc1[nH]n(-c2nc3ccccc3s2)c(=O)c1C=NCCCOC | -9.11
35 | COC(=O)c1ccc(NC(=O)CCN2CCOCC2)cc1 | 6.71
36 | O=[N+]([O-])c1ccc(N2CCCCC2)cn1 | 13.9
37 | O=C(/C=C/c1cccc(F)c1)N1CCN(c2ccccn2)CC1 | -68.4
38 | O=C(O)C1CC(=O)N(Cc2ccc3c(c2)OCO3)C1 (stereo not drawn) | 6.73
39 | Cc1cccc(N2CCN(C(=O)CSCc3c(C)noc3C)CC2)c1C | 6.62
40 | Cc1ccc2c(c1)C1CN(C)CCC1N2C(=O)c1ccccc1NS(=O)(=O)c1ccc(F)cc1 (stereo not drawn) | 11.8
41 | CCOC(=O)CNC(=O)c1cc2c(=O)[nH]c3ccc(C)cc3c2s1 | 11.1
42 | CN1CCN(CC(=O)Nc2ccc([N+](=O)[O-])cc2C(=O)c2ccccc2)CC1 | -91.5
43 | N=c1c2c(-c3ccccc3)c(-c3ccccc3)oc2ncn1CCN1CCOCC1 | -63.5
44 | CC(CCc1ccccc1)NCC(O)c1cccc([N+](=O)[O-])c1.Cl (stereo not drawn) | -8.42
45 | COc1ccc(-c2c[n+](CC(=O)c3ccccc3)c3n2CCCCC3)cc1.[Br-] | 13.7
46 | CCOc1ccc(C(=O)Nc2ccccc2N2CCN(C(=O)c3ccccc3)CC2)cc1[N+](=O)[O-] | -84
47 | O=C(NCc1n[nH]c(=S)n1-c1cccc(Cl)c1)c1cccs1 | 9.04
48 | COC(=O)C(NC(C)=O)(Nc1ccc(Br)cn1)C(F)(F)F (stereo not drawn) | 6.68
49 | CCCCN(CCCNC(=O)c1ccc(CS(=O)(=O)c2c(Cl)cccc2Cl)o1)Cc1ccccc1 | -30.5
50 | NC(=O)COC(=O)c1ccc(Oc2ccccc2)cc1 | 4.12
51 | CCN(CC)C(=O)CSc1nc2c(sc(=S)n2CC)c(=O)n1-c1ccccc1 | -13.3
52 | COC(=O)c1cn(NC(=O)C2CCCO2)c(=O)c2ccccc12 (stereo not drawn) | 14.6
53 | Cc1ccc(SCc2nc3ccccc3n2CC(=O)Nc2c(C)cccc2C)cc1 | 6.88
54 | Cc1ccc(-n2cccn2)c([C@@H]2C[C@H]3CN(C)C(=O)[C@]34CCCN24)c1 | -15

Source: article PMC4336329 (PLoS ONE, 2015)
